Rows were chosen to be rich in hits. Some 4.7% of all compounds tested hit in one or more screens of this group.
D1 antagonist = human D1 dopamine receptor antagonism; P21728; 360,000 compounds, 3.2% hits; AID 504652; activity change, negative = inhibition, % at 10 µM; HEK293 TREx D1 cells, calcium flux, dopamine EC80; active compounds read low; in the data active = activity change below about -30%; note: % is set by controls: 0 for no effect and ±100 for the full control effect
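Tetracycline-induced HEK293 T-REx cells with force-coupled D1 receptor were loaded with a no-wash calcium dye. Compound was added after a 10 s baseline and read kinetically for 180 s; EC80 dopamine was then added and calcium flux followed another 180 s.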
TRHR agonist = TRH receptor (human) agonism; activation, % at 2 µM; 360,000 compounds, 0.18% hits; TRHR cells, calcium flux fluo-8, FDSS agonist mode; note: 0% is about no effect
Target sequence (P34981 whole entry, looked up): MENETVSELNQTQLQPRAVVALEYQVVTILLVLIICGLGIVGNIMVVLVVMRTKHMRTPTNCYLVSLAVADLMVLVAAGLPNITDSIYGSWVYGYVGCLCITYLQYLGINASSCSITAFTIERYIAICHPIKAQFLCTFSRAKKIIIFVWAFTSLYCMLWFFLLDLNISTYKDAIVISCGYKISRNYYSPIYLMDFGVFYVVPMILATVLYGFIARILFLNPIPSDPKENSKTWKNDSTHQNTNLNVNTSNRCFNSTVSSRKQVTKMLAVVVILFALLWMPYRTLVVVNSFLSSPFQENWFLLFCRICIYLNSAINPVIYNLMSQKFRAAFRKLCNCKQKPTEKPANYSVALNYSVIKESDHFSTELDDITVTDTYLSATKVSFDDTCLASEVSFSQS
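TRHR-expressing cells, plated overnight in medium with 10% serum, were loaded with fluo-8 calcium dye at room temperature. After a 10 s baseline, library compound was pin-added and calcium release was recorded kinetically (ex 480/em 530) as agonist response.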
TRHR enhancer = allosterically enhances the human TRH receptor; enhancement, % at 2 µM; P34981; 360,000 compounds, 0.66% hits; AID 493056; TRHR cells, fluo-8 calcium fluorescence, EC20 TRH enhancement; in the data active = enhancement above about 30%; note: 0% is about no effect
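Enhancer read-out: after compound pinning and an initial kinetic agonist-mode read, an EC20 of TRH (10 nM final) was injected and fluo-8 calcium signal (Ex 480/Em 530) followed at 1 s/cycle for 100 cycles in TRHR-expressing cells.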
D1 potentiator = human D1 dopamine receptor positive modulation | P21728 | HEK293 TREx D1 cells, calcium flux, dopamine EC20 potentiation | potentiation, % at 10 µM | 360,000 compounds, 0.036% hits | AID 504651; in the data active = potentiation above about 30%; note: 0% is about no effect
D1 ag = activates the human D1 dopamine receptor | P21728 | HEK293 T-REx D1 cells, calcium flux, agonist mode | activation, % at 2 µM | 360,000 compounds, 1% hits; note: 0% is about no effect
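Agonism was scored from calcium flux recorded over 180 s (1 read/s) after pintool compound addition, following a 10-cycle baseline. Cells were inducible force-coupled HEK293 TREx D1, plated overnight at 30 C and loaded with no-wash calcium dye.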
An asterisk follows results filed as active; · = no result shown. Cut-off read from the data, not from the text of the source, unless noted: active = activation above about 30%; inactive = the rest.

SMILES | D1 antagonist | TRHR agonist | TRHR enhancer | D1 potentiator | D1 ag
COc1ccc(C(CCNCc2ccc(OC(C)C)cc2)C(C)C)cc1 (stereo unspecified) | 12 | 0 | -3 | 1 | 31*
CCCS(=O)(=O)c1c(S(=O)(=O)CCC)c2cc(C(C)(C)C)ccn2c1C(=O)c1ccc(C)cc1 | 1 | 2 | -2 | 0 | 0
COc1ccc(NC(=O)c2ccc3c(=O)n4nc(Nc5cc(C)ccc5C)sc4nc3c2)cc1 | -4 | -1 | 8 | 7 | 3
Cc1ccc(CN(Cc2ccco2)C(=O)COc2ccccc2C)cc1 | -1 | 2 | 1 | 1 | 7
O=C(Nc1cccc(F)c1)Nc1ccc2c(c1)CCC2 | -84* | 1 | 5 | -10 | 20
COC(=O)c1ccc(NC(=O)c2nn(C)c3c2COc2ccccc2-3)cc1 | 1 | 1 | -21 | -4 | 10
CN1/C(=C\C(=O)Nc2ccc(Br)cc2)C(C)(C)c2ccccc21 | -8 | 0 | 13 | -7 | 2
CC(C)c1cc(C(=O)N2CCCC(CCC(=O)N3CCN(c4ccccn4)CC3)C2)no1 (stereo unspecified) | -14 | 0 | 9 | 6 | 6
Cc1c(C(=O)N2CCOCC2)sc(NC(=O)c2ccc3c(c2)OCO3)c1C#N | -34* | 1 | 3 | 1 | 1
Cn1c(=O)c2c(nc(OCc3ccc4c(c3)OCO4)n2Cc2ccccc2Cl)n(C)c1=O | 3 | 0 | -1 | -3 | 1
Cn1c(CN2CCCCC2)nc2cc(NS(=O)(=O)c3ccc(Cl)cc3)ccc21 | -17 | 3 | -4 | -8 | 52*
COC(=O)c1ccc(NC(=O)CSc2ccccc2)cc1 | -75* | 0 | 2 | -4 | 2
CCOC(=O)CC1C(=O)NCCN1Cc1cccc(OC)c1 (stereo unspecified) | -14 | 1 | 36* | -6 | 1
CC1(C)CC(=O)C2=C(C1)Nc1ccccc1N=C2 | -11 | 19 | -4 | 10 | 39*
CCN(CC)c1ccc(/C=C(\C#N)c2nc(-c3cccs3)c(NC(C)=O)s2)cc1 | -15 | 64* | 9 | 16 | 214*
CCCCNC(=S)N1CCN(c2ccc(C(C)=O)cc2)CC1 | -17 | 1 | 1 | -9 | 14
O=c1oc2c3c4c(cc2c(C(F)(F)F)c1CCN1CCOCC1)CCCN4CCC3 | 17 | 95* | 4 | -1 | 178*
Cc1ccccc1CNc1ncnc2cc(Cl)ccc12 | -7 | 0 | -2 | 2 | 6
COc1cccc(C2CC(c3cccc(Br)c3)n3ncnc3N2)c1 (stereo unspecified) | -57* | 1 | -3 | -4 | 1
Cc1ccc(NC(=O)CS(=O)CC(=O)N(c2ccccc2F)C(C)C(=O)NC2CCCC2)cc1 (stereo unspecified) | 16 | 1 | -4 | -11 | 2
OCCC1CN(Cc2ccncc2)CCN1C1CCCC1 (stereo unspecified) | -36* | 0 | -6 | 0 | 3
Cc1ccc(C)c(OCCCNCc2ccccc2)c1 | -1 | 1 | 3 | 4 | 20
C#CCn1c(=NC(=O)c2ccccc2[N+](=O)[O-])sc2cc(S(C)(=O)=O)ccc21 | -11 | 0 | 30* | 0 | 3
CCOCCCn1c(SCC(=O)Nc2ccccc2OC)nc2ccccc2c1=O | -14 | -1 | -2 | -4 | 4
CC1=C(C(=O)Nc2ccc(C)cc2C)C(c2ccccc2)n2ncc(C(=O)Nc3ccccc3)c2N1 (stereo unspecified) | 2 | -1 | 6 | 0 | 0
SMILES | D1 antagonist | TRHR agonist | TRHR enhancer | D1 potentiator | D1 ag
Cc1ccc(C(=O)NC(=S)NNC(=O)c2ccccc2O)cc1 | -16 | 3 | 2 | -1 | 55*
Cc1ccc2c(c1)-c1c(cnc3cc(-c4ccc(Cl)cc4)nn13)CO2 | 6 | 0 | 8 | -4 | -1
Cc1ccc(C2C3=C(NCCN=C3c3ccccc3)C(=O)N2c2ccccc2)cc1 (stereo unspecified) | 15 | 1 | 1 | -2 | 5
CCOc1c2ccc(C(=O)NCCc3cccs3)cc2nn1CC | -14 | 0 | 2 | -3 | 4
COc1ccc(C(CNC(=O)c2ccc(-n3cnnn3)cc2)N2CCOCC2)cc1 (stereo unspecified) | -47* | 0 | 7 | -8 | 1
O=C(CN1C(=O)c2cccc3cccc1c23)Nc1ccc2c(c1)OCO2 | 6 | -2 | 31* | 2 | 1
CCCCC(=O)NC(c1ccc([N+](=O)[O-])cc1)c1c(O)ccc2ccccc12 (stereo unspecified) | -24 | -1 | -1 | -6 | 7
CN(C(=O)c1cc(S(=O)(=O)N2CCc3ccccc32)cn1C)C1CCCCC1 | -54* | 0 | 0 | 1 | 3
CCOC(=O)c1c(CSc2ccc(CC)cc2)oc2ccc(O)c(CN(C)C)c12 | -15 | 3 | -13 | -10 | 45*
O=C(COc1ccccc1[N+](=O)[O-])OC1CCS(=O)(=O)C1 (stereo unspecified) | -79* | 0 | -27 | -7 | 0
CCOC(=O)C1CCN(S(=O)(=O)c2cc(-c3onc(C)c3C)ccc2C)CC1 | -36* | 0 | 10 | -4 | 2
CN(CC(=O)Nc1ccc(S(=O)(=O)N2CCOCC2)cc1)Cc1ccc(F)cc1 | -3 | 0 | 5 | 8 | 4
O=C(/C=C/c1ccccc1Cl)OCC(=O)c1ccc[nH]1 | -21 | 4 | 2 | -2 | 3
Cc1nc(C(=O)NNC(=O)c2cccc(Cl)c2)c(C(F)(F)F)o1 | 5 | 0 | 5 | -4 | 3
CCc1ccc(Nc2cc(C)nc3nc(Cc4ccc(Cl)cc4)nn23)cc1 | 6 | -1 | -7 | 0 | 4
CCOc1ccccc1CNC(=O)c1ccc2c(c1)N(CC)CCS2 | 16 | 0 | -1 | -5 | 4
CC(Cc1cccs1)NC(=S)Nc1ccc(Cl)cc1 (stereo unspecified) | -60* | 0 | -6 | -9 | 22
CC(Sc1nc2c([nH]c3ccccc32)c(=O)n1-c1ccccc1)c1ccccc1 (stereo unspecified) | 1 | 0 | -1 | 2 | 0
CC(=O)Nc1ccc(NC(=O)COc2ccc3c(c2)CCC3)cc1 | -35* | -1 | 2 | 5 | 2
CNC(=O)COc1ccc(Nc2nnc(-c3ccc(C)c(S(=O)(=O)NC(C)(C)C)c3)c3ccccc23)cc1 | -31* | -2 | 4 | -2 | -2
O=[N+]([O-])c1ccc(S(=O)(=O)Nc2nc3ccccc3nc2Nc2ccccc2)cc1 | 0 | 0 | -5 | -7 | 0

Assay outcomes from PubChem.
